# From PubChem BioAssay (NCATS)
# Values joined by “and” are separate entries in the source; they are usually repeats but may differ in a detail not shown here. Equal entries are not always repeated. Inconclusive results are not listed. Active and inactive are the calls of the source. Unless noted, the call rests on the fitted dose curve; in most records, active means well fitted curve in the direction sought with a large enough effect; inconclusive means small, poorly fitted or top-dose-only effect, or another doubt; inactive means no such curve, though single readings can be large; an effect the other way counts as inactive or inconclusive.
# Key:
# [1] = Confirmatory qHTS to identify inhibitors of SARS-CoV-2 cell entry (AID 1645844; calls by dose curve; further: potency means the concentration at half of the fitted maximal effect; nearly all actives have a fitted effect of over 45% in size)
# How it was run: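 Luminescence from a luciferase reporter, read 48 hr after pseudotyped-particle addition, gives entry signal, normalised to spike-bearing PP wells and bald PP lacking fusion protein wells. Cells are Expi293F stably expressing human ACE2, compound-pretreated 1 hr.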
# [2] = molecular target: Cytochrome P450 3A4 (Homo sapiens) (UniProt P08684); experiment: qHTS Assay for Inhibitors and Substrates of Cytochrome P450 3A4 (AID 884); further: nearly all actives have a fitted effect of over 50% in size; further: potency means the concentration at half of the fitted maximal effect; on activity change, negative = inhibition: on the % scale 0 is the no-effect control and ±100 the full control effect
# Sequence of Cytochrome P450 3A4 (Homo sapiens) (P08684 whole entry, looked up): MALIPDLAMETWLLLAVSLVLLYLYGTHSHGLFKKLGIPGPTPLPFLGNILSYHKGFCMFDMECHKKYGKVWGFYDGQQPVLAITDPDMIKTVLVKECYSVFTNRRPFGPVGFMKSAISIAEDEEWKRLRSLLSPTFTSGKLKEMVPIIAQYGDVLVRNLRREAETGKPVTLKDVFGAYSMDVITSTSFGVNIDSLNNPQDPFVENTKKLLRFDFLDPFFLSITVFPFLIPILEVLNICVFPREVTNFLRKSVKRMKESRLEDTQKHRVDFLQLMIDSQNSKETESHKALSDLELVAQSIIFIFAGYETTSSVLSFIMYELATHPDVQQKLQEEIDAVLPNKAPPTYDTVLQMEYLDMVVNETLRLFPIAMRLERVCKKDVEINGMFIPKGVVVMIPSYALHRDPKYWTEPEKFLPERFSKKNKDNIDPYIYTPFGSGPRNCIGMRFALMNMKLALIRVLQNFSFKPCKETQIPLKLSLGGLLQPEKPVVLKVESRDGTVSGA
# How it was run: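 20 nM human CYP3A4 with 25 uM Luciferin-PPXE (at KM) in 200 mM KPO4, preincubated 10 min with compound; NADPH regeneration started a 60 min RT reaction. Luciferin detected by luminescence, normalized to 57 uM ketoconazole as full inhibition.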
# [3] = Confirmation and Secondary Assay for Modulators of Hemoglobin Beta Chain Splicing at IVS2 654 locus (AID 910);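 further: HeLa cells stably carrying EGFP split by mutant beta-globin IVS2-654 intron; per-well total GFP intensity by laser scanning cytometry after 2-day treatment; % of control where 0% means no effect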
# How it was run: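 Readout: per-well total peak green fluorescence (488 nm ex, 500–520 nm em) from objects 5–250 µm, reflecting correct splicing of an EGFP-654 reporter. Compounds were applied for 2 days at 37 °C to overnight-plated HeLa EGFP-654 cells; controls were DMSO and 500 nM IVS2-654 PNA.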
# [4] = Confirmation and Secondary Assay for Modulators of Hemoglobin Beta Chain Splicing at IVS2 705 locus (AID 930);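 further: HeLa cells stably expressing the EGFP-705 splicing reporter; GFP fluorescence per well restored by corrected splicing of the IVS2-705 intron in EGFP; % of control where 0% means no effect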
# How it was run: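 First, HeLa EGFP-705 cells are seeded at 500/well in Optimem with 2% FCS and left overnight. Next, compound or DMSO is added for 2 days. Finally wells are laser-scanned and total peak GFP intensity scored.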
# [5] = qHTS Assay for Lipid Storage Modulators (AID 1519; calls by dose curve; on activity change, negative = inhibition: on the % scale 0 is the no-effect control and ±100 the full control effect); settings: Drosophila S3 cells, BODIPY lipid droplet/cell ratio, laser cytometry, cells loaded with oleic acid
# How it was run: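 Cells seeded at 5,000 per well were treated with compounds over a concentration series and loaded with oleic acid (400 uM, as added). Lipid droplet fluorescence (488 nm excitation, 500-530 nm channel) was read by laser-scanning cytometry and normalized to 20 uM Triacsin C.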
# [6] = molecular target: Alpha-galactosidase (Coffea arabica) (UniProt Q42656); experiment: Counterscreen for Glucocerebrosidase Inhibitors: qHTS Assay for Coffee Bean alpha-Galactosidase at pH 5.9 (AID 998);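 further: plate controls were uninhibited enzyme for no effect and no-enzyme basal signal for full effect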
# Sequence of Alpha-galactosidase (Coffea arabica) (Q42656 whole entry, looked up): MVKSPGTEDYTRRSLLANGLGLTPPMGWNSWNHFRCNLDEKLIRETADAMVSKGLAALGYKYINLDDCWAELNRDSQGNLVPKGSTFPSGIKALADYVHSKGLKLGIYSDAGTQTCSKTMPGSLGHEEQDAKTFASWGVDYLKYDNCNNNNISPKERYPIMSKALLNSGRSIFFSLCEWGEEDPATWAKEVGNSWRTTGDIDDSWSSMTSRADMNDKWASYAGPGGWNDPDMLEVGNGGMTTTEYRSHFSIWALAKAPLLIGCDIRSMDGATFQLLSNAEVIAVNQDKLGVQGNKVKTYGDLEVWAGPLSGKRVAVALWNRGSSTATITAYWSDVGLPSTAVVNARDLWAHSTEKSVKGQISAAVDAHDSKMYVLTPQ
# How it was run: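 Compounds were titrated from 0.7 nM to 77 uM against green coffee bean alpha-galactosidase (2 nM) using 80 uM fluorogenic 4-methylumbelliferyl substrate. After 20 min at room temperature, reactions were stopped at pH 10 and read by fluorescence.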
# [7] = molecular target: Cytochrome P450 2D6 (Homo sapiens) (UniProt P10635); experiment: Cytochrome P450 family 2 subfamily D member 6 (CYP2D6) small molecule antagonists: luciferase biochemical (cell-free) qHTS assay (AID 1645840; active means well fitted curve in the direction sought with a large enough effect in the repeat runs; an effect the other way counts as inactive or inconclusive; further: on the % scale 0 is the no-effect control and ±100 the full control effect; nearly all actives have a fitted effect of over 55% in size)
# Sequence of Cytochrome P450 2D6 (Homo sapiens) (P10635 whole entry, looked up): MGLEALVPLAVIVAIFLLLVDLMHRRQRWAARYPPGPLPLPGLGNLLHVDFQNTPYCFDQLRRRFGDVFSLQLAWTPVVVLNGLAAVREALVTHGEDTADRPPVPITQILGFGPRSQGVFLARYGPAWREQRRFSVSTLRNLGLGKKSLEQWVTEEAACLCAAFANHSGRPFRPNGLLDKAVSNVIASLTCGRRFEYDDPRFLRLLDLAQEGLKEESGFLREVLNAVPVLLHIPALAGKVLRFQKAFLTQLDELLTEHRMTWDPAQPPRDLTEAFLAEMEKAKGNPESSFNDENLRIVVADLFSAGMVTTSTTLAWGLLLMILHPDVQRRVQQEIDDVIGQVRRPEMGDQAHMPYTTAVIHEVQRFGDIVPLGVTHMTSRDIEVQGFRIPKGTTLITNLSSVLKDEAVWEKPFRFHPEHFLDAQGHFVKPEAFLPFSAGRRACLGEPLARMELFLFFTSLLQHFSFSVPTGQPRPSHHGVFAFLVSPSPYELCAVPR
# How it was run: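 P450-Glo luminescent screen: recombinant CYP2D6 enzyme–proluciferin substrate mix preincubated with compound 10 min at room temperature, then NADPH regeneration added for 1 h at room temperature. Detection reagent added for 20 min; luciferin light read as relative luminescence units.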
# [8] = molecular target: Ubiquitin carboxyl-terminal hydrolase 1 (Homo sapiens) (UniProt O94782); experiment: Inhibitors of USP1/UAF1: Pilot qHTS (AID 504865);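 further: rhodamine fluorescence freed from ubiquitin-rhodamine substrate followed over time; top concentration of the series differs between compounds; on the % scale 0 is the no-effect control and ±100 the full control effect; nearly all actives have a fitted effect of over 35% in size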
# Sequence of Ubiquitin carboxyl-terminal hydrolase 1 (Homo sapiens) (O94782 whole entry, looked up): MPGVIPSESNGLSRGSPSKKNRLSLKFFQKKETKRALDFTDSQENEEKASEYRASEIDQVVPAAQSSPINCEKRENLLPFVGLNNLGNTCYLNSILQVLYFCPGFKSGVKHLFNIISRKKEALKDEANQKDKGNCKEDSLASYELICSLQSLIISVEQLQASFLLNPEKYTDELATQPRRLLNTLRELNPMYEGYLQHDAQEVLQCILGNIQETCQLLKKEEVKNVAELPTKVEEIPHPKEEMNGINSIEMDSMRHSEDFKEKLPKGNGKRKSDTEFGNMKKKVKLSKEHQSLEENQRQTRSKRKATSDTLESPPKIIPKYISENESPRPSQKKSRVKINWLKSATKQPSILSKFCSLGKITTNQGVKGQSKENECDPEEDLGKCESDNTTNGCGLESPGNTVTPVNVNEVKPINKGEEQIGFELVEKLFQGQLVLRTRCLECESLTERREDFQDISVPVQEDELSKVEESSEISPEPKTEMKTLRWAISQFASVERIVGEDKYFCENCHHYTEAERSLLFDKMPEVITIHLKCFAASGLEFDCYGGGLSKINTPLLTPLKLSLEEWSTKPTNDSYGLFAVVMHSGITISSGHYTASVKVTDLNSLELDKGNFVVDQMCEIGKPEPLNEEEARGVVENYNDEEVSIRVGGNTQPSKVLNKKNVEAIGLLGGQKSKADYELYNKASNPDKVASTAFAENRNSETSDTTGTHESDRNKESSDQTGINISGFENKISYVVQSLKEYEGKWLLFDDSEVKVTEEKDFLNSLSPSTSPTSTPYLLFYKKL
# How it was run: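 USP1/UAF1 complex at 1 nM preincubated 15 min at room temperature with compound, then Ub-Rho substrate added at 150 nM final. Fluorescence (480/540 nm) read kinetically in 50 mM HEPES pH 7.8, 0.5 mM EDTA, 1 mM TCEP, 0.1 mg/ml BSA, 0.01% Tween-20.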
# [9] = measured here: cell count channel max response
# [10] = measured here: lipid channel max response
smiles,measurement,setting,value
Cn1cc(C2=C(c3cn(C)c4cc([N+](=O)[O-])ccc34)C(=O)NC2=O)c2ccccc21,Potency,[1],1710 nM (active)
CN1C2CC(OC(=O)C(CO)c3ccccc3)CC1C(O)C2 (stereo unspecified),Potency,[2],inactive
same,Potency,[3],inactive
same,Potency,[4],inactive
same,"activity change, negative = inhibition",[5]; at 57.5 µM (top of the series),5.64% (inactive)
same,max response,[5]; [9],7.52%
same,max response,[5]; [10],14.4%
NC(=O)c1ccc(N)nc1,Potency,[2],inactive
same,Potency,[3],inactive
same,Potency,[4],inactive
same,"activity change, negative = inhibition",[5]; at 57.5 µM (top of the series),2.67% (inactive)
same,max response,[5]; [9],16.6%
same,max response,[5]; [10],22.3%
COC1C(O)C(OC2CC[C@]3(C=O)C4C(OC(C)=O)C[C@@]5(C)C(C6=CC(=O)OC6)CC[C@]5(O)C4CC[C@]3(O)C2)OC(C)C1OC(C)=O (stereo partly specified),Potency,[2],inactive
same,Potency,[3],inactive
same,Potency,[4],inactive
same,"activity change, negative = inhibition",[5]; at 57.5 µM (top of the series),4.28% (inactive)
same,max response,[5]; [9],10%
same,max response,[5]; [10],17.4%
CC(C)C[C@H]1C(=O)N2CCC[C@@H]2[C@]2(O)O[C@](NC(=O)[C@H]3C=C4c5cccc6[nH]c(Br)c(c56)C[C@H]4N(C)C3)(C(C)C)C(=O)N12,outcome,[6],inactive
same,"activity change, negative = inhibition",[5]; at 25.7 µM (top of the series),-0.675% (inactive)
same,max response,[5]; [9],-7.2%
same,max response,[5]; [10],-5.42%
CCOC(=O)/C=C/[C@H](C[C@@H]1CCNC1=O)NC(=O)[C@@H](CC(=O)[C@@H](NC(=O)c1cc(C)on1)C(C)C)Cc1ccc(F)cc1,Potency,[7],inactive
CC(C)c1ccc2c(c1O)CCC1C3=C(CC[C@]21C)C(=O)OC3 (stereo partly specified),Potency,[2],15800 nM (active)
same,Potency,[3],inactive
same,Potency,[4],inactive
same,"activity change, negative = inhibition",[5]; at 57.5 µM (top of the series),1.46% (inactive)
same,max response,[5]; [9],-9.02%
same,max response,[5]; [10],-0.042%
CN1CC(CNC(=O)OCc2ccccc2)CC2c3cccc4c3c(cn4C)CC21 (stereo unspecified),Potency,[3],inactive
same,Potency,[4],inactive
same,"activity change, negative = inhibition",[5]; at 57.5 µM (top of the series),7.09% (inactive)
same,max response,[5]; [9],-1.98%
same,max response,[5]; [10],5.84%
CCCCCCC(C)OC(=O)COc1ccc(Cl)cc1Cl (stereo unspecified),Potency,[2],inactive
same,Potency,[3],inactive
same,Potency,[4],inactive
same,"activity change, negative = inhibition",[5]; at 57.5 µM (top of the series),1.06% (inactive)
same,max response,[5]; [9],1.5%
same,max response,[5]; [10],2.82%
C[C@]12CCC3C(CC[C@]4(O)CC(O)CC[C@@]34C=O)[C@]1(O)CCC2C1=CC(=O)OC1 (stereo partly specified),Potency,[3],inactive
same,Potency,[4],inactive
same,"activity change, negative = inhibition",[5]; at 57.5 µM (top of the series),-3.74% (inactive)
same,max response,[5]; [9],12.5%
same,max response,[5]; [10],11%
c1cc2c(cc1C1OC[C@@H]3C(c4ccc5c(c4)OCO5)OCC13)OCO2 (stereo partly specified),Potency,[2],79.4 nM (active)
same,Potency,[3],inactive
same,Potency,[4],inactive
same,"activity change, negative = inhibition",[5]; at 57.5 µM (top of the series),7.47% (inactive)
same,max response,[5]; [9],12.5%
same,max response,[5]; [10],26%
CC(=O)Oc1ccc(Cl)c2cccnc12,Potency,[2],inactive
same,Potency,[3],inactive
same,Potency,[8],inactive
same,Potency,[7],inactive
CCC(CO)NC(=O)C1C=C2c3cccc4[nH]cc(c34)CC2N(C)C1 (stereo unspecified),Potency,[3],inactive
same,Potency,[4],inactive
same,"activity change, negative = inhibition",[5]; at 57.5 µM (top of the series),10.6% (inactive)
same,max response,[5]; [9],3.07%
same,max response,[5]; [10],18.5%
O=c1ccc2cc(O[C@H]3OC(CO)C(O)C(O)C3O)c(O)cc2o1 (stereo partly specified),Potency,[3],inactive
same,Potency,[4],inactive
same,"activity change, negative = inhibition",[5]; at 57.5 µM (top of the series),5.45% (inactive) and 5.34% (inactive)
same,max response,[5]; [9],5.76% and 15.4%
same,max response,[5]; [10],15.3% and 32.6%
